Values joined by “and” are separate entries in the source; they are usually repeats but may differ in a detail not shown here. Equal values may be shown once. Records with an inconclusive call do not appear. Some structures have more than one record in an assay (separate samples or runs), and their calls can disagree. Active and inactive are the calls of the source. Unless noted, calls come from the whole dose curve; as a rule, active = well fitted curve in the direction sought with a large enough effect in the repeat runs; inconclusive = weak or mixed curves; inactive = no such curve, though single readings can be large; an effect the other way counts as inactive or inconclusive.
Legend:
[1] = Caspase-3/7 induction in HepG2 cells by small molecules, qHTS assay (AID 1346978); note: nearly all actives have a fitted effect of over 15% in size; note: potency is the fitted concentration of half-maximal effect
Procedure, shortened: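 Wild-type HepG2 cells, 2,000/well, settled 5 hr at 37 C and 5% CO2, then compound-treated for 17 hr; caspase-3/7 activity read by luminescent Caspase-Glo 3/7 after 30 min at room temperature.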

[2] = Caspase-3/7 induction in CHO-K1 cells by small molecules, qHTS assay (AID 1346980); note: nearly all actives have a fitted effect of over 15% in size; note: potency is the fitted concentration of half-maximal effect
Procedure, shortened: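 Wild-type CHO-K1 cells exposed to compounds for 17hr at 37 C, 5% CO2. Caspase-3/7 activity then measured by Caspase-Glo 3/7 luminescence after 30min at room temperature.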

[3] = Caspase-3/7 induction in HepG2 cells by small molecules, qHTS cell viability counter screen (AID 1346981); note: nearly all actives have a fitted effect of over 30% in size; note: potency is the fitted concentration of half-maximal effect
Procedure, shortened: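 The parent HepG2 line is plated at 2,000 cells per well and rested 5 hr before compound pinning from DMSO stocks. Following a 16-hr treatment at 37 C, a fluorogenic live-cell substrate (CellTiter-Fluor) reports viability after 1 hr.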

[4] = target: Nuclear receptor subfamily 1 group I member 2 (Homo sapiens) (UniProt O75469); experiment: Human pregnane X receptor (PXR) small molecule agonists, qHTS assay (AID 1346982); note: nearly all actives have a fitted effect of over 35% in size; note: potency is the fitted concentration of half-maximal effect
Sequence of Nuclear receptor subfamily 1 group I member 2 (Homo sapiens) (O75469 whole entry, looked up): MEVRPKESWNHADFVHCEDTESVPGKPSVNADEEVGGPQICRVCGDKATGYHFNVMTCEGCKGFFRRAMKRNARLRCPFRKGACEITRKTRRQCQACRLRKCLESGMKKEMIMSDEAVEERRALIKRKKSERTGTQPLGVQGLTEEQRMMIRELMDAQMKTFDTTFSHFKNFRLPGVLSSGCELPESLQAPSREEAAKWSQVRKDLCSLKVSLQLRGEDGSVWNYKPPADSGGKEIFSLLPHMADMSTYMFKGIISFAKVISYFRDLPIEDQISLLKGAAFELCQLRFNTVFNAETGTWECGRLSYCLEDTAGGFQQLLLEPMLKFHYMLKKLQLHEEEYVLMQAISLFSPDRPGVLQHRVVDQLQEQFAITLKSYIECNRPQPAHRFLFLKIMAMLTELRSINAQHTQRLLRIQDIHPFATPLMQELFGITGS
Procedure, shortened: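 After plating in 5% charcoal-stripped FBS and a 5 hr rest, PXR-Luc HepG2 cells received compounds in DMSO. Following 24 hr at 37 C, ONE-Glo was added and light output read.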

[5] = target: Nuclear receptor subfamily 1 group I member 2 (Rattus norvegicus) (UniProt Q9R1A7); experiment: Rat pregnane X receptor (rPXR) activation by small molecules, qHTS assay (AID 1346983); details: rPXR luciferase reporter cells, One-Glo luminescence, 24 h; max activation: stronger effect = higher value; note: nearly all actives have a fitted effect of over 20% in size; note: potency is the fitted concentration of half-maximal effect; for max activation: % is set by controls: 0 for no effect and ±100 for the full control effect
Sequence of Nuclear receptor subfamily 1 group I member 2 (Rattus norvegicus) (Q9R1A7 whole entry, looked up): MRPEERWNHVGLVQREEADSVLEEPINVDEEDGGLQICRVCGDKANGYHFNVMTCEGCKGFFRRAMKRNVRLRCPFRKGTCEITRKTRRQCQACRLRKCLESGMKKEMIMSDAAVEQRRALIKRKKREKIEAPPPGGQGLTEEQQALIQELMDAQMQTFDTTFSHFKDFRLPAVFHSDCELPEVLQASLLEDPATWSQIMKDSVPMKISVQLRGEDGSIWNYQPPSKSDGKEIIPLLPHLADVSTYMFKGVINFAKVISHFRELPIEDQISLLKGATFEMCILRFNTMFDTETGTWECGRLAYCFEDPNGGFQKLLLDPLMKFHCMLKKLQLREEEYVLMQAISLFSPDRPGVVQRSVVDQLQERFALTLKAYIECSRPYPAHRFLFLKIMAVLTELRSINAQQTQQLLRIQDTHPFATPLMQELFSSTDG
Procedure, shortened: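 Cell-based rPXR activation assay: rPXR cells, 2,000 per well, rested 5hr at 37 C, then exposed to compounds in DMSO for 24 hr at 37 C. Luciferase activity read by One-Glo luminescence after 30 min at room temperature.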

[6] = target: Nuclear receptor subfamily 1 group I member 2 (Homo sapiens) (UniProt O75469); experiment: CYP3A4 induction through human pregnane X receptor (PXR) by small molecules, qHTS assay (AID 1346984); note: % is set by controls: 0 for no effect and ±100 for the full control effect; nearly all actives have a fitted effect of over 40% in size
Procedure, shortened: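 Human PXR activation is tracked via CYP3A4 promoter-luciferase in DPX-2 (HepG2) cells. Compounds treat cells for 24hr at 37C, and luminescence is read after One-Glo.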

[7] = target: Cytochrome P450 2D6 (Homo sapiens) (UniProt P10635); experiment: Cytochrome P450 Family 2 Subfamily D Member 6 (CYP2D6) small molecule antagonists: luciferase reporter qHTS assay (AID 1671196); note: nearly all actives have a fitted effect of over 50% in size; note: potency is the fitted concentration of half-maximal effect; for activity change, negative = inhibition: series mostly up to about 120 µM; % is set by controls: 0 for no effect and ±100 for the full control effect
Sequence of Cytochrome P450 2D6 (Homo sapiens) (P10635 whole entry, looked up): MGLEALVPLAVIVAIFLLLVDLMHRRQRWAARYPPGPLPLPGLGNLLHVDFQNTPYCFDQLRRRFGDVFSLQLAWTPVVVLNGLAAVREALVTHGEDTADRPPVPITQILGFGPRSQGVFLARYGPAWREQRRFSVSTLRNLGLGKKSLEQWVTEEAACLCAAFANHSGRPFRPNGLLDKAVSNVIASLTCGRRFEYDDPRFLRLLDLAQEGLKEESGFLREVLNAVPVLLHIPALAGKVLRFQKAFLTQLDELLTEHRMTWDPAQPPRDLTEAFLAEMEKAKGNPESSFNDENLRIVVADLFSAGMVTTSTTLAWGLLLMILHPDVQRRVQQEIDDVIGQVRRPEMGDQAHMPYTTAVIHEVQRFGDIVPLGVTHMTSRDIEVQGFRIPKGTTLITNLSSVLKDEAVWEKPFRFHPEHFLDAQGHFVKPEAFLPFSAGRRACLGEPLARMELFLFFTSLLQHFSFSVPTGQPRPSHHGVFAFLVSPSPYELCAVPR
Procedure, shortened: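 Quantitative HTS of Tox21 chemicals against CYP2D6 using a luminescent proluciferin substrate. After NADPH addition, 1 h room-temperature reaction; luminescence recorded 20 min post detection reagent.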

[8] = target: Cytochrome P450 2C19 (Homo sapiens) (UniProt P33261); experiment: Cytochrome P450 Family 2 Subfamily C Member 19 (CYP2C19) small molecule antagonists: luciferase reporter qHTS assay (AID 1671197); note: nearly all actives have a fitted effect of over 65% in size; note: potency is the fitted concentration of half-maximal effect; for activity change, negative = inhibition: series mostly up to about 120 µM; % is set by controls: 0 for no effect and ±100 for the full control effect
Sequence of Cytochrome P450 2C19 (Homo sapiens) (P33261 whole entry, looked up): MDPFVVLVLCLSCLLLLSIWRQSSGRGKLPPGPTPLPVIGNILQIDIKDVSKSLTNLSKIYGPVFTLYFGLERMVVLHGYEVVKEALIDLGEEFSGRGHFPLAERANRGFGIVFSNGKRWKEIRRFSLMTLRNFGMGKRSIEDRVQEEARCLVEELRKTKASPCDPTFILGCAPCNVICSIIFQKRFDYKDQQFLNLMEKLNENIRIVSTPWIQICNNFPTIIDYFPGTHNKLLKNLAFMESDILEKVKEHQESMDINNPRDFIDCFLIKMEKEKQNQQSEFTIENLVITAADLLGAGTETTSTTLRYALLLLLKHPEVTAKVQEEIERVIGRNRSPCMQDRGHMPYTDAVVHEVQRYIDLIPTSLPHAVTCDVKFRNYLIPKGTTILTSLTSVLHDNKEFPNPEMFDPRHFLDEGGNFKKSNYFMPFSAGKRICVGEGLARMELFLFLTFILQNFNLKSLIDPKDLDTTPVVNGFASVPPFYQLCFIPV
Procedure, shortened: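 Compounds were tested on CYP2C19 activity via proluciferin conversion to luciferin. The 37C, 1 h reaction followed NADPH addition; detection reagent stopped it.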

[9] = target: Cytochrome P450 2C9 (Homo sapiens) (UniProt P11712); experiment: Cytochrome P450 Family 2 Subfamily C Member 9 (CYP2C9) small molecule antagonists: luciferase reporter qHTS assay (AID 1671198); note: nearly all actives have a fitted effect of over 50% in size; note: potency is the fitted concentration of half-maximal effect
Sequence of Cytochrome P450 2C9 (Homo sapiens) (P11712 whole entry, looked up): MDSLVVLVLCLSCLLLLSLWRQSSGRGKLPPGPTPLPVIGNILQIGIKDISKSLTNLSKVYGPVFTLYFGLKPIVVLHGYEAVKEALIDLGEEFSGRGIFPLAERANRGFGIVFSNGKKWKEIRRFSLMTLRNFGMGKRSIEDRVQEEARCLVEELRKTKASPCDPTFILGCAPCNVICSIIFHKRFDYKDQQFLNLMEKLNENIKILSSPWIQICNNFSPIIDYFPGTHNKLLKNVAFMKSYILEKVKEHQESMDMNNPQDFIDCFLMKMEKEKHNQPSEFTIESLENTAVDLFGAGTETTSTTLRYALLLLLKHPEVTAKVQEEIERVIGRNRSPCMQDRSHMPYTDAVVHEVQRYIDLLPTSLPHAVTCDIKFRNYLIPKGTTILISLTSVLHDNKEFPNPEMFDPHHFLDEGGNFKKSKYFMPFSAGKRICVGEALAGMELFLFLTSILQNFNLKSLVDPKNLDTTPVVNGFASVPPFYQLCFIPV
Procedure, shortened: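 P450-Glo proluciferin substrate with CYP2C9 enzyme; 10 min RT preincubation, then NADPH regeneration 1 h at 37C; luciferin detection reagent 20 min RT, luminescence in relative luminescence units.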

[10] = target: Cytochrome P450 1A2 (Homo sapiens) (UniProt P05177); experiment: Cytochrome P450 Family 1 Subfamily A Member 2 (CYP1A2) small molecule antagonists: luciferase reporter qHTS assay (AID 1671199); note: nearly all actives have a fitted effect of over 50% in size; note: potency is the fitted concentration of half-maximal effect
Sequence of Cytochrome P450 1A2 (Homo sapiens) (P05177 whole entry, looked up): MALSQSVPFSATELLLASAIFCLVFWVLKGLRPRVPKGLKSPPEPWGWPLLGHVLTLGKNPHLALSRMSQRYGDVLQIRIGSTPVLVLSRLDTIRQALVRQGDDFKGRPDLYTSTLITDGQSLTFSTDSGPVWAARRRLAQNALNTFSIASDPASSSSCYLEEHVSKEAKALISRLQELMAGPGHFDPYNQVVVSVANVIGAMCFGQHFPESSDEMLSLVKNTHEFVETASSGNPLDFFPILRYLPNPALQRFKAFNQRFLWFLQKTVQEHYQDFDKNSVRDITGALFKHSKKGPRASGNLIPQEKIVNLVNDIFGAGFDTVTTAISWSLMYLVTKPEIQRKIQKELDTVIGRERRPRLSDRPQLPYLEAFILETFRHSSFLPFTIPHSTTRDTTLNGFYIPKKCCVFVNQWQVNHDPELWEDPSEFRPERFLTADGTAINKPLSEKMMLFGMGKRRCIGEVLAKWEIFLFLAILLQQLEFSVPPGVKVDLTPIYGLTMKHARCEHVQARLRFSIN
Procedure, shortened: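 Quantitative high-throughput format using the P450-Glo CYP1A2 system. Reaction initiated by NADPH regeneration solution, 1 h at room temperature, then stopped with detection reagent; luminescence measured 20 min later.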

[11] = target: Thyrotropin-releasing hormone receptor (Homo sapiens) (UniProt P34981); experiment: qHTS assay to identify small molecule agonists of the thyrotropin-releasing hormone receptor (TRHR) signaling pathway (AID 1346891; calls by dose curve; note: series mostly up to about 58 µM; % is set by controls: 0 for no effect and ±100 for the full control effect)
Sequence of Thyrotropin-releasing hormone receptor (Homo sapiens) (P34981 whole entry, looked up): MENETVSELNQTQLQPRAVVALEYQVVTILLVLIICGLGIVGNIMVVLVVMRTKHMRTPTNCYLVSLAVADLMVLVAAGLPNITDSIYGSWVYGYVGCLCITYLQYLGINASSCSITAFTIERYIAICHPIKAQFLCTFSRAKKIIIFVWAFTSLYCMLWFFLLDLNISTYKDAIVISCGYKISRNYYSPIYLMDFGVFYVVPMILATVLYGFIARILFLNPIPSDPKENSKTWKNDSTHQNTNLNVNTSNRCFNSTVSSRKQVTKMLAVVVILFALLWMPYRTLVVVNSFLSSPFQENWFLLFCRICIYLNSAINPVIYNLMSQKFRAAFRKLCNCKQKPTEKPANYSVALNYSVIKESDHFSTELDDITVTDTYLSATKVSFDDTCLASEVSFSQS
Procedure, shortened: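 Intracellular calcium rise, read as fluorescence every second for 3 min, served as the agonist signal in dye-loaded HEK293 cells expressing TRHR; each compound ran at 15 concentrations in triplicate.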

[12] = Caspase-3/7 induction in CHO-K1 cells by small molecules, qHTS cell viability counter screen (AID 1346979); note: nearly all actives have a fitted effect of over 35% in size; note: potency is the fitted concentration of half-maximal effect
Procedure, shortened: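 Cells (CHO-K1, wild type) are plated at 1,500 per well and incubated 5hr. Test compounds in DMSO are then pinned in, followed by 16hr at 37C and 5% CO2. Viability is read by CellTiter-Fluor fluorescence after 1hr.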

[13] = target: Voltage-gated inwardly rectifying potassium channel KCNH2 (Homo sapiens) (UniProt Q12809); experiment: Human Ether-a-go-go-Related Gene (hERG) channel small molecule antagonists: fluorescence cell-based qHTS assay (AID 1671200);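 note: hERG-expressing U2OS cells given a thallium stimulus after FluxOR II dye loading; series mostly up to about 77 µM; % is set by controls: 0 for no effect and ±100 for the full control effect; nearly all actives have a fitted effect of over 50% in size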
Sequence of Voltage-gated inwardly rectifying potassium channel KCNH2 (Homo sapiens) (Q12809 whole entry, looked up): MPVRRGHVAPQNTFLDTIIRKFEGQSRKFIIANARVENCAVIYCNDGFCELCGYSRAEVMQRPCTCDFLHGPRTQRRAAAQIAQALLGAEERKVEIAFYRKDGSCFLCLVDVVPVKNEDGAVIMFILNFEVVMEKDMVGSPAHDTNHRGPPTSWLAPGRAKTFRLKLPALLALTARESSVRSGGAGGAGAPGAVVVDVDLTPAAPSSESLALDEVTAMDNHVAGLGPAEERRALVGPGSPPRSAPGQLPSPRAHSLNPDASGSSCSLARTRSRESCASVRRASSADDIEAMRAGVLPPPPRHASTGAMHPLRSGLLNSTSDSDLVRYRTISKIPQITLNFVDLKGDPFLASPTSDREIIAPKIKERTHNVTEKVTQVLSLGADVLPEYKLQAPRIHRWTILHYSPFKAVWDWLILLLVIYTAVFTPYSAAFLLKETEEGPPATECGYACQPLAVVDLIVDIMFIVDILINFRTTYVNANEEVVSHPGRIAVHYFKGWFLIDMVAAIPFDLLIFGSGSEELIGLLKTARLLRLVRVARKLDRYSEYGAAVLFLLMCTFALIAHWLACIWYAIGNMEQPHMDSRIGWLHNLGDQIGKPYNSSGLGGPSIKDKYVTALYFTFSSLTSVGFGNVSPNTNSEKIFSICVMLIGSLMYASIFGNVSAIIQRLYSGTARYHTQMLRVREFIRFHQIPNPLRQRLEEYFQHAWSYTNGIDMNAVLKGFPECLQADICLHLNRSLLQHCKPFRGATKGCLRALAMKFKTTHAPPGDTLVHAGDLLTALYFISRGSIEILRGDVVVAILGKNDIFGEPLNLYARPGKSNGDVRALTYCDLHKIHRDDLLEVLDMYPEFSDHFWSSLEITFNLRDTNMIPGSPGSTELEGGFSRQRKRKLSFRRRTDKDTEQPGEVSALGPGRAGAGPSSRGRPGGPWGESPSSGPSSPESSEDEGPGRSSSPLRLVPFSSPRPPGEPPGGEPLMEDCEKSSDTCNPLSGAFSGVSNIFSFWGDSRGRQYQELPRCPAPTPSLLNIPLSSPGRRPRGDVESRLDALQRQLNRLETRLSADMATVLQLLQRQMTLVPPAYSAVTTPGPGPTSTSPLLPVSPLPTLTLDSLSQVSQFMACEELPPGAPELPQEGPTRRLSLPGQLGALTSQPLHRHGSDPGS
Procedure, shortened: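 Channel function was assessed by thallium flux. Cells seeded the previous day and kept at 37 C took up FluxOR II dye over 1 h in the dark at room temperature, then sat another 10 min before stimulation.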

[14] = Human pregnane X receptor (PXR) small molecule agonists, qHTS cell viability counter screen (AID 1346977); note: nearly all actives have a fitted effect of over 50% in size; note: potency is the fitted concentration of half-maximal effect
Procedure, shortened: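 PXR-Luc HepG2, 2,000 cells/well, 5% charcoal-stripped FBS; 5hr settle; cpd 24hr, 37C/5% CO2; CellTiter-Fluor at 23hr, read 1hr later (fluorescence).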

[15] = target: Cytochrome P450 3A4 (Homo sapiens) (UniProt P08684); experiment: Cytochrome P450 Family 3 Subfamily A Member 4 (CYP3A4) small molecule antagonists: luciferase reporter qHTS assay (AID 1671201)
Sequence of Cytochrome P450 3A4 (Homo sapiens) (P08684 whole entry, looked up): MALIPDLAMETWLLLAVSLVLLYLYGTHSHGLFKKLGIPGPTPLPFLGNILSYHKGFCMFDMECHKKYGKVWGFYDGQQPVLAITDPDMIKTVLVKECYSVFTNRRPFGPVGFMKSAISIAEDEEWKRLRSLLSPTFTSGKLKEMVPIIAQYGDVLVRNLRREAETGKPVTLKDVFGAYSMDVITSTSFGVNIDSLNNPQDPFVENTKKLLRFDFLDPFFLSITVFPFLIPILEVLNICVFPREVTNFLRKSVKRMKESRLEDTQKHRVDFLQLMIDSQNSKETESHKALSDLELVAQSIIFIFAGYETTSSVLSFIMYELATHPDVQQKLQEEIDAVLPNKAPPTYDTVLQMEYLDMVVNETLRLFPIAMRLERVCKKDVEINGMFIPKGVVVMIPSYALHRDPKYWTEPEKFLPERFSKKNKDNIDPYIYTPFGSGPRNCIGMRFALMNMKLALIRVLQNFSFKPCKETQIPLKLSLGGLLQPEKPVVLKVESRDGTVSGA
Procedure, shortened: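 Compounds in DMSO were pin-transferred onto CYP3A4 enzyme-substrate mix and held 10 min at room temperature. NADPH regenerating solution started the reaction for 1 h; luciferin detection reagent stopped it, and luminescence was read after 20 min.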

CCOC(=O)[C@H](CCc1ccccc1)N[C@@H](C)C(=O)N1Cc2ccccc2C[C@H]1C(=O)O
35.8 µM (active) and inactive: Potency [8]
inactive: Potency [1] | Potency [2] | Potency [3] | max activation [5] -0.751% | outcome [6] | Potency [7] | Potency [10]
active: Potency [4] 30.9 µM and 11.9 µM | Potency [9] 8.02 µM and 12.3 µM

COC(=O)Nc1nc2ccc(Sc3ccccc3)cc2[nH]1
25.2 µM (active) and inactive: Potency [8]
inactive: Potency [11] | Potency [1] | Potency [3] | Potency [7]
active: Potency [12] 30.6 µM and 10.6 µM | Potency [2] 54.5 µM | Potency [5] 1.26 µM | Potency [10] 12.6 µM

Oc1ccc2ccccc2c1
inactive: Potency [1] | Potency [12] | Potency [2] | Potency [3] | Potency [13]

NC(=O)NNc1ccccc1
inactive: Potency [11] | Potency [1] | Potency [12] | Potency [2] | Potency [3] | max activation [5] -0.925% and 0.997%

CC1=C(/C=C/C(C)=C/C=C/C(C)=C/CO)C(C)(C)CCC1
active: Potency [12] 69.4 µM | Potency [4] 55.1 µM and 32.3 µM | Potency [8] 50.9 µM and 37.5 µM | Potency [9] 64.1 µM and 37.5 µM | Potency [10] 20.3 µM
inactive: Potency [11] | Potency [1] | Potency [2] | Potency [3]

CN(C)c1ccc(C(=N)c2ccc(N(C)C)cc2)cc1
active: Potency [14] 17.8 µM and 23.4 µM | Potency [12] 30.3 µM and 18.6 µM | Potency [3] 42.7 µM and 46.7 µM | Potency [4] 2.14 µM and 14.8 µM | Potency [7] 125 nM and 76.7 nM | Potency [8] 5.57 µM and 15.3 µM | Potency [10] 17.6 µM and 21.6 µM | Potency [15] 39.4 µM
2.4 µM (active) and inactive: Potency [1]
inactive: Potency [2] | Potency [9]

Cc1cc(NS(=O)(=O)c2ccc(N)cc2)no1
inactive: Potency [1] | Potency [12] | Potency [2] | Potency [3]

O=[N+]([O-])c1cc(N(CCO)CCO)ccc1NCCO
active: Potency [12] 27.3 µM and 30.6 µM | Potency [3] 30.6 µM and 48.6 µM | Potency [7] 39.8 µM and 31.7 µM | Potency [8] 22.4 µM and 39.9 µM | Potency [9] 35.5 µM and 39.9 µM | Potency [10] 35.5 µM and 35.6 µM | Potency [15] 35.5 µM and 39.9 µM
inactive: Potency [1] | Potency [2] | Potency [4] | Potency [13]

NCCNCCNCCNCCN
active: Potency [7] 63 µM | Potency [8] 63 µM
inactive: Potency [14] | Potency [1] | Potency [12] | Potency [2] | Potency [3] | Potency [4] | max activation [5] -4.35% | outcome [6] | activity change, negative = inhibition [7] -26.4% [at 10.5 µM] | activity change, negative = inhibition [8] 36.2% [at 10.5 µM] | activity change, negative = inhibition [9] 8.07% [at 10.5 µM] | activity change, negative = inhibition [10] 8.65% [at 10.5 µM] | Potency [13]

Source: PubChem BioAssay (Tox21)
